Screening data from PubChem BioAssay.
MITF inh = inhibitors of human MITF. O75030. AlphaScreen MITF homodimerization, bead proximity signal. inhibition, % at 2.6 µM. 0.91% of 650,000 active; in the data active = inhibition above about 50%;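 note: 0% = vehicle wells with protein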
Target sequence (O75030 whole entry, looked up): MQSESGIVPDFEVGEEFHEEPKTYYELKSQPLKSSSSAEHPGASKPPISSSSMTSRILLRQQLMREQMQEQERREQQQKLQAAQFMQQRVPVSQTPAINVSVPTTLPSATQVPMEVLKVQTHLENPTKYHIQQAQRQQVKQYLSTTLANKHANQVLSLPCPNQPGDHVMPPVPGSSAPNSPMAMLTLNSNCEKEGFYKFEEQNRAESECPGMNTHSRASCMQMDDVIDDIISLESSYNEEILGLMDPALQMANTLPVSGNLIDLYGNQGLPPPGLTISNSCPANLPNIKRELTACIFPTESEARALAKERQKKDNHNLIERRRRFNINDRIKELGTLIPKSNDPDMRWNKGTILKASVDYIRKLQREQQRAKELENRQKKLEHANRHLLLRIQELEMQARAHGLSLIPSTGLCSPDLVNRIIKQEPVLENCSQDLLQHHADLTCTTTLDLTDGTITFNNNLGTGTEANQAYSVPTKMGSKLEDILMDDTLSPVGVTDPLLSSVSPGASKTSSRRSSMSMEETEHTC
GPR151 activ = activates the human receptor GPR151 | Q8TDV0 | PathHunter beta-arrestin GPR151 cells, luminescence | activation, % at 11.2 µM | 1% of 650,000 active; in the data active = activation above about 4.9%;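 note: 0% = median of compound wells and 100% = cells with positive control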
TEAD-YAP inh = TEAD-YAP interaction inhibition | HEK-TIYL cells, TEAD-Gal4/YAP UAS-luciferase luminescence | inhibition, % at 9.12 µM | 1.4% of 640,000 active; in the data active = inhibition above about 32%;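 note: 0% = median of test compound wells and 100% = reference inhibitor wells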
FBW7 act = activators of human E3 ligase FBW7 | AlphaScreen FBW7–phospho-cyclin E peptide binding, activator screen | normalized activity (activation), % at 26.1 µM | 0.13% of 650,000 active | AID 1259310; in the data active = normalized activity above about 1.9%;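 note: purified mutant Fbw7 with reduced substrate affinity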
An asterisk follows results filed as active. This is a sample that favours compounds with a hit; in the whole collection about 3.4% have one here.

SMILES | MITF inh | GPR151 activ | TEAD-YAP inh | FBW7 act
CN=c1scc(-c2cccc(Br)c2)n1/N=C/c1ccncc1 | 25 | 2 | -62 | 0
CCCNC(=O)c1ccc(-c2cccc(N)c2)s1 | 13 | 1 | -28 | 1
Cc1nc2ccccc2nc1CN1CCC2(CC1)CC2C(=O)N(C)Cc1cscn1 (centres undefined) | 16 | 0 | 7 | 0
Cc1cc(N2CCCCC2)nc(NCc2ccccc2)n1 | -11 | 2 | 48* | 0
O=C(Nc1ccc([N+](=O)[O-])cn1)c1cc(-c2ccc3c(c2)OCO3)nc2ccccc12 | 2 | -2 | 4 | 0
Cc1ccc2c(c1)C1OCCC1C(c1cccs1)N2 (centres undefined) | 0 | 0 | 42* | 0
CCCC1=C(C(=O)OCC)C(c2cccc([N+](=O)[O-])c2)n2ncnc2N1 (centres undefined) | 11 | -1 | 33* | 0
Cc1ccc2oc(Cc3ccccc3)nc2c1 | 20 | -2 | 47* | 0
COc1cccc(NC(=O)CNC(=O)c2nn(-c3ccc(OC)c(OC)c3)c(=O)c3ccccc23)c1 | -1 | -1 | 34* | 0
CCOc1ccc(C(=O)Oc2ccc(-c3nc4ccc(C)cc4s3)cc2)cc1Br | 17 | -1 | 37* | 0
Cc1cccc(-n2nc3c(c2NC(=O)COc2ccc(Cl)cc2Cl)CS(=O)(=O)C3)c1C | -12 | -1 | 2 | 0
CCOC(=O)c1cccc(NC(=O)/C=C/c2ccccc2[N+](=O)[O-])c1 | 6 | 1 | 33* | 0
CSc1nsc(NC(=O)Cc2n[nH]c(=O)c3ccccc23)n1 | -4 | -1 | -4 | 0
OCCN1CCN(CCCN2c3ccccc3Sc3ccc(Cl)cc32)CC1 | 18 | 4 | 3 | 0
Cc1oc(-c2ccccc2Cl)nc1CS(=O)CC(=O)NCc1ccccn1 (centres undefined) | -4 | 0 | 2 | 1
Cc1ccc(C(=O)N[C@H]2C[C@H]3C(=O)N4CCC[C@H]4C(=O)N3C2)cc1F | 5 | 1 | 0 | 0
CSc1nnc(NC(=O)c2ccccc2Cl)s1 | 22 | -11 | 39* | 0
CCOC(=O)c1c(NC(=O)CSc2ccccc2)sc(CC)c1-c1ccccc1 | 70* | 2 | -5 | 0
CCOc1cc(/C=C(/C#N)C(=O)Nc2ccc(O)cc2)cc(Br)c1O | -9 | -1 | 56* | 0
CCOC(=O)C1CCCN(Cc2cc(Cl)c3cccnc3c2O)C1 (centres undefined) | 36 | 0 | 16 | 0
COC(=O)CC1(O)c2ccccc2C(=O)N1Cc1ccccc1 (centres undefined) | 12 | 1 | 7 | 0
CCOC(=O)CCc1c(C)nc2c(C)c(-c3ccccc3)[nH]n2c1=O | 4 | 0 | 4 | 0
CCN(CC)C(=O)Cn1nc2n(CC)c3ccccc3n2c1=O | 3 | 1 | 7 | 0
CCc1nnc(NC(=O)COc2ccc(F)cc2)s1 | -4 | 3 | -16 | 0
O=C(CCl)N(Cc1ccccc1)C1CCS(=O)(=O)C1 (centres undefined) | 3 | 0 | 56* | 0
SMILES | MITF inh | GPR151 activ | TEAD-YAP inh | FBW7 act
CCC(=O)N(/C=C1\Sc2ccccc2C1=O)c1ccc(C)cc1 | 6 | -3 | 53* | 0
N/C(=N\OC(=O)c1ccccc1F)c1ccccn1 | 18 | -9 | 82* | 1
CCN(CC)C(=O)C1CCCN(c2nc(NCc3nc4ccccc4[nH]3)c3ncn(-c4ccccc4)c3n2)C1 (centres undefined) | 7 | 0 | 72* | 0
COc1ccc(Br)cc1/C=N\NC(=O)CNc1ccccc1C | -3 | 0 | -1 | 0
COc1ccc2c(c1)O/C(=C\c1ccc(OC(C)=O)c(OC)c1)C2=O | -11 | 3 | 43* | 0
Cc1cnccc1NC(=O)c1cccs1 | -16 | 0 | 3 | 0
Cc1cc(OCC(=O)NN2CCN(C)CC2)ccc1[N+](=O)[O-] | -8 | 1 | -8 | 0
Cc1ccc(NC(=O)c2cc(-c3ccco3)on2)cc1C | -2 | -1 | -68 | 0
O=C(Nc1ccc(Br)cn1)c1cccc2ccccc12 | -9 | -1 | 32* | 0
CS(=O)(=O)c1cccc(C(=O)Nc2nccs2)c1 | 2 | -1 | -12 | 0
CCc1ccc(NC(=O)C(=O)NCC(C)O)cc1 (centres undefined) | 10 | -1 | -35 | 0
COc1cccc(C(=O)NNC(=O)c2cc3nc(-c4ccccc4)cc(C(F)(F)F)n3n2)c1 | 16 | 2 | -2 | 0
CC(=O)Nc1ccc(Nc2nc(Nc3ccccn3)nc3c2ncn3-c2ccsc2)cc1 | -3 | -1 | 45* | 0
CCOC(=O)CSC1=C(C#N)C(c2ccc(C)s2)CC(=O)N1 (centres undefined) | 20 | -1 | 54* | 0
COc1ccc(/C=C/C(=O)Nc2ccccc2F)cc1 | 10 | -11 | 80* | 0
Cc1ccc(CN2C(=O)CSc3ccc(NC(=O)Nc4ccccn4)cc32)cc1 | -3 | 1 | -5 | 0
CCOC(=O)c1csc2c1CCC/C2=N\O | -3 | -2 | 48* | 0
Cc1ccc(-n2c(C)cc(/C=C3/C(=N)N4C=CSC4=NC3=O)c2C)c(C)c1 | -2 | -1 | 64* | 0
Cc1cc(C(=O)N/N=C\c2ccc(Cl)cc2Cl)c(C)o1 | 12 | -2 | -4 | 0
Cc1cccc(Cl)c1OCCCCn1ccnc1 | 1 | -1 | 1 | 0
O=C(O)c1cc(NC(=O)c2ccc(Cl)cc2Cl)cc(C(=O)O)c1 | 0 | 4 | 13 | 0
COc1cc(OC)cc(C(=O)c2ccc(C(=O)Nc3cc(C(C)C)c(O)cc3C)cc2)c1 | -1 | 0 | 47* | 0
O=C1CC(NCCCCO)C(=O)N1c1ccc(Br)cc1 (centres undefined) | 0 | 0 | 11 | 0
O=C(Nc1ccc2oc(-c3cncc(Br)c3)nc2c1)c1cccs1 | 21 | -2 | -12 | 1
CC#CCCC(=O)Nc1ccccc1F | 4 | -1 | -8 | 0
COc1cc(CNC(=O)c2ccc3ccccc3n2)cc(OC)c1OC | 0 | 0 | 45* | 0
CCN=c1scc(-c2ccc(F)cc2)n1/N=C/c1ccccn1 | 12 | -1 | -86 | 0
O=C(Nc1ccc(O)cc1)c1ccccc1Cl | 0 | -1 | 52* | 0
CC1(C)CC(=O)C2=C(C1)N(c1ccc(Cl)cc1)C(N)=C(C#N)C2c1ccc(C(C)(C)C)s1 (centres undefined) | 12 | -2 | 8 | 0
COc1cccc2cc(C(=O)Nc3ccccc3)/c(=N/O)oc12 | 14 | -1 | 34* | 0
